The source made the active and inactive calls. Unless noted, the rule behind the calls is not given here.

A short description of test [1]: compounds binding Alexa647 anti-His antibody – biochemical, small-molecule microarray, 635 nm fluorescence, artefact control for SMM control protein annotation, primary screen (AID 1128).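 Note: score merges feature fluorescence with signal-to-noise for each printed compound spot.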 Conditions: higher = more signal.
Test [2] deals with Human papillomavirus type 1a E7 protein (residues 1-88). Briefly: HPV1a E7 small-molecule binders, primary screen, biochemical, small-molecule microarray, residues 1-88, 635 nm (AID 1129). Conditions: small-molecule microarray binding, fluorescence 635 nm; higher = more signal.
Test [3] concerns the target Focal adhesion kinase 1 (Homo sapiens) (UniProt Q05397). Briefly: PTK2 protein binding on printed compound slides – biochemical, small-molecule microarray, 635/667 nm fluorescence, BSA, DTT, primary screen (AID 1130).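 Note: composite of spot emission at 667 nm and signal to noise over triplicate slides.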 Conditions: 635 nm fluorescence, higher = more signal.
Test [4] has as its system Fibrinogen (Alexa647-labelled). Kind of test: Alexa647-fibrinogen binding to printed small molecules – biochemical, small-molecule microarray, 635/667 nm fluorescence, artefact control for SMM control-protein annotation, profiling panel (AID 1131).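 Note: z-score merges 667 nm fluorescence with per-spot signal-to-noise over triplicate slides.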 Conditions: fibrinogen-A647 binding fluorescence, higher = more signal.
Test [5] concerns the target Follistatin (Homo sapiens) (UniProt P19883). Kind of test: FST protein binding to printed compounds – biochemical, small-molecule microarray, 635/667 nm fluorescence, primary screen (AID 1132). As to conditions: 635 nm fluorescence, higher = more signal.
In test [6] the target is Fibroblast growth factor 2 (Homo sapiens) (UniProt P09038). Briefly: basic fibroblast growth factor binding to printed compounds – biochemical, small-molecule microarray, 635/667 nm fluorescence, primary screen (AID 1133). As to conditions: FGF2, fluorescence 635/667, higher = more signal.
The nature of test [7]: JC-1 mitochondrial potential readout, lung cancer cells – cell-based, A549, JC-1 fluorescence, basal, 24 h, 100 nL, profiling panel (AID 1138).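 Note: A549 lung adenocarcinoma cells under basal conditions with no added stimulus; test concentration not given here.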 Conditions: higher = more signal.
A further test relates to Lefty1. Briefly: Lefty1 protein binding to printed compounds – biochemical, small-molecule microarray, 635/667 nm fluorescence, primary screen (AID 1139). Conditions: fluorescence 635/667, higher = more signal.
Test [8] has as its system wheat germ agglutinin (Triticum aestivum), Alexa647-labelled. Kind of test: Alexa647-WGA lectin binding to printed small molecules – biochemical, small-molecule microarray, 635/667 nm fluorescence, artefact control for SMM control-protein annotation, profiling panel (AID 1140).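 Note: score merges 667 nm feature emission with signal to noise over triplicate slides.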 As to conditions: WGA-A647 binding, 635 nm fluorescence, higher = more signal.
Test [9] concerns the target Luciferin 4-monooxygenase (Photinus pyralis) (UniProt P08659). Kind of test: inhibition of purified Photinus pyralis luciferase – biochemical, luminescence, purified enzyme, 2006 set, primary screen (AID 1141).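 Note: cell-free assay with purified firefly luciferase at 100 ng per well in PBS; test concentration not given here.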 As to conditions: purified firefly luciferase, SteadyGlo luminescence, 30 min; higher = more signal, called active from +8 up or from −8 down.
The subject of test [10] is Wnt5a (protein binding on small-molecule microarray). Kind of test: small molecules binding Wnt5a protein – biophysical, small-molecule microarray, 635/667 nm fluorescence, primary screen (AID 1142).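 Note: fluorescence read at 667 nm with signal to noise per printed feature.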 Conditions: 635 nm fluorescence, higher = more signal.
A short description of test [11]: ATP-based viability of Huh7 replicon cells – cell-based, CellTiter-Glo luminescence, basal, 48 h, cytotoxicity control for HCV replication inhibitor project, primary screen (AID 1143).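 Note: Huh7 hepatoma cells carrying a hepatitis C replication reporter with no stimulus; test concentration not given here.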 As to conditions: higher = more signal, called active from +8 up or from −8 down. (A replicon is a self-replicating genome or part of one, used to study replication in cells.)
Test [12] is described as follows: Pseudomonas biofilm growth suppression – PAO1 strain, BacTiter-Glo luminescence, LB-PBS, primary screen (AID 1144). Conditions: P. aeruginosa PAO1 biofilm, 12 h, higher = more signal.
Test [13] in a line: basal CRE-LacZ reporter activity in PC12 – cell-based, unstimulated, primary screen (AID 1145). Conditions: no forskolin, luminescence, 4.5 h, higher = more signal, called active from +8 up or from −8 down.
Test [14] is described as follows: forskolin-driven CRE-LacZ activity in PC12 – cell-based, CRE-LacZ reporter, forskolin-stimulated, primary screen (AID 1146).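 Note: PC12 cells with 6xCRE LacZ reporter stimulated by forskolin 10 µM; beta-galactosidase reporter signal reflecting CREB driven transcription.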 Conditions: luminescence, 4.5 h, higher = more signal, called active from +8 up or from −8 down.
Test [15] has as its target Streptavidin (Streptomyces avidinii) (UniProt P22629). Briefly: compounds binding control protein streptavidin – biophysical, small-molecule microarray, 635/667 nm fluorescence, artefact control for SMM compound annotation, primary screen (AID 1147).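 Note: signal reflects streptavidin binding to arrayed compounds as a control protein.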 As to conditions: higher = more signal.
Test [16] can be described thus: probe aInhba binding on compound microarray – biochemical, small-molecule microarray, 635/667 nm fluorescence, primary screen (AID 1148).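 Note: score merges 667nm spot fluorescence with signal-to-noise for antibody binding to printed compounds.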 As to conditions: higher = more signal.
Test [17] deals with Torsin-1A (Homo sapiens) (UniProt O14656). Kind of test: TOR1A wild-type binding on microarray – cell lysate, small-molecule microarray, lysate, 635/667 nm, primary screen (AID 1149). Conditions: COS7 hTOR1A-WT lysate, 635 nm fluorescence, higher = more signal.
For test [18] the target is unchanged. Kind of test: torsin A mutant lysate binding on microarrays – cell lysate, small-molecule microarray, COS7 lysate, 635/667 nm fluorescence, primary screen (AID 1150).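 Note: score pools 667 nm emission and signal to noise measuring lysate protein binding.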 As to conditions: COS7 hTOR1A mutant lysate, 635 nm fluorescence, higher = more signal.
Test [19] concerns Sonic hedgehog protein (Shh). Briefly: Sonic hedgehog microarray binding compounds – biochemical, small-molecule microarray, 635/667 nm fluorescence, primary screen (AID 1151).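 Note: Shh protein binding to compounds spotted on small-molecule microarray slides; score combines spot fluorescence intensity with signal-to-noise across triplicate slides.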 As to conditions: 635 nm fluorescence, higher = more signal.

Chain of Fibroblast growth factor 2 (Homo sapiens) (P09038 whole entry, looked up): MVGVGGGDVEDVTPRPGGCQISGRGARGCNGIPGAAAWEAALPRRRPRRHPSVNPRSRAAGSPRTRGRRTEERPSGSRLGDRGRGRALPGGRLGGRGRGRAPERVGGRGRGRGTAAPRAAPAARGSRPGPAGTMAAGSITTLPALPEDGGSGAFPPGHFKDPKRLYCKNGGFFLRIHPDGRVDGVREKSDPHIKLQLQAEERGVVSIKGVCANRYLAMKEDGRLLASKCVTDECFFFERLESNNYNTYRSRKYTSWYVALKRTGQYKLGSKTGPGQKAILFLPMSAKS
Chain of Follistatin (Homo sapiens) (P19883 whole entry, looked up): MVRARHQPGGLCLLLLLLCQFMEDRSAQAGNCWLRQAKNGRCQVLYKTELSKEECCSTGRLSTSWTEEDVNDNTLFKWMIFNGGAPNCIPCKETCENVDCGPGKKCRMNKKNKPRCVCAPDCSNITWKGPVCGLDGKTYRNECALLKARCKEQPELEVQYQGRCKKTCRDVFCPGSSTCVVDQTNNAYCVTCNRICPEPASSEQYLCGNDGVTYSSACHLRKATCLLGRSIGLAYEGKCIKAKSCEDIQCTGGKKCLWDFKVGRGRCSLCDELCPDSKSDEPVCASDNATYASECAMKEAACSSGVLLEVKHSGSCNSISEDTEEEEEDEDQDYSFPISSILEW
Chain of Streptavidin (Streptomyces avidinii) (P22629 whole entry, looked up): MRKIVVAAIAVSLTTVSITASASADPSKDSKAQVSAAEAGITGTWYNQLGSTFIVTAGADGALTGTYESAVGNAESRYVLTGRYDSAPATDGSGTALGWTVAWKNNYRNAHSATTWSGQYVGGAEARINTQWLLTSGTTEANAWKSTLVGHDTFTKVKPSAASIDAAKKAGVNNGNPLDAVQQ
Chain of Focal adhesion kinase 1 (Homo sapiens) (Q05397 whole entry, looked up): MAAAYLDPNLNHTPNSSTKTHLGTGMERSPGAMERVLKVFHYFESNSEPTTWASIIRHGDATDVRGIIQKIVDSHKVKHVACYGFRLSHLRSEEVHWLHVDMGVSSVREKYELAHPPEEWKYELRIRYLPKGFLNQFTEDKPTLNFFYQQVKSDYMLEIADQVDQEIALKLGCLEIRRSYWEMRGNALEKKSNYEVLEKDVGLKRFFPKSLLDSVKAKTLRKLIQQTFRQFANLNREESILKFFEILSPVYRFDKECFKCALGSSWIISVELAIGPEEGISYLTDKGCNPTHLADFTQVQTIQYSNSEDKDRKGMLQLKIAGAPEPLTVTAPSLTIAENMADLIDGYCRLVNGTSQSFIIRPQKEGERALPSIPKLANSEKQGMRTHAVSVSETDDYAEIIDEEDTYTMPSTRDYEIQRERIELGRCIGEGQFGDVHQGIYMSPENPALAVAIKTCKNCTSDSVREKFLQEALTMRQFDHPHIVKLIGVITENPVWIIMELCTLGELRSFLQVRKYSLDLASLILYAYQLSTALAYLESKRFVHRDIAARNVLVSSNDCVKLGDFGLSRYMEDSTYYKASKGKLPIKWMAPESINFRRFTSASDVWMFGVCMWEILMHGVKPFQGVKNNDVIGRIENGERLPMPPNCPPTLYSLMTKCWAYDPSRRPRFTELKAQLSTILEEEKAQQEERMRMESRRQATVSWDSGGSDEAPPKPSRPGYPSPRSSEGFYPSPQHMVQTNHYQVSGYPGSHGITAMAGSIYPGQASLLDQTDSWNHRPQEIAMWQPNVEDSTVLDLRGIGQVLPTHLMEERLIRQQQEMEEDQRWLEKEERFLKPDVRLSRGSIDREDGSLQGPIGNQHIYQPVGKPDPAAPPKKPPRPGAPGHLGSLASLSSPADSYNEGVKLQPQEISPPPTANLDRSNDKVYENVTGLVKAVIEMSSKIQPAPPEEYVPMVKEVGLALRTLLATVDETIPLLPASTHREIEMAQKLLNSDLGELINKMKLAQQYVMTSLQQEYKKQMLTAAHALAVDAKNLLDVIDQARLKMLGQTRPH
Chain of Torsin-1A (Homo sapiens) (O14656 whole entry, looked up): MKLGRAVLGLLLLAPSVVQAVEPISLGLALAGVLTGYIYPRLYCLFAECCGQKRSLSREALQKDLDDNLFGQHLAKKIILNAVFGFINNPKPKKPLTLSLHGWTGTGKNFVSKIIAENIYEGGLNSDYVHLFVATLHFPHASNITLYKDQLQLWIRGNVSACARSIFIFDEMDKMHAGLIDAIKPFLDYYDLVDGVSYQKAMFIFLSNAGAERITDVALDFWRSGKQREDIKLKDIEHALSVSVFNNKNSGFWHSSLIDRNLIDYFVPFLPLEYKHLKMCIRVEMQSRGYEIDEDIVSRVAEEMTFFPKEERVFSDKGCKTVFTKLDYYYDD
Chain of Luciferin 4-monooxygenase (Photinus pyralis) (P08659 whole entry, looked up): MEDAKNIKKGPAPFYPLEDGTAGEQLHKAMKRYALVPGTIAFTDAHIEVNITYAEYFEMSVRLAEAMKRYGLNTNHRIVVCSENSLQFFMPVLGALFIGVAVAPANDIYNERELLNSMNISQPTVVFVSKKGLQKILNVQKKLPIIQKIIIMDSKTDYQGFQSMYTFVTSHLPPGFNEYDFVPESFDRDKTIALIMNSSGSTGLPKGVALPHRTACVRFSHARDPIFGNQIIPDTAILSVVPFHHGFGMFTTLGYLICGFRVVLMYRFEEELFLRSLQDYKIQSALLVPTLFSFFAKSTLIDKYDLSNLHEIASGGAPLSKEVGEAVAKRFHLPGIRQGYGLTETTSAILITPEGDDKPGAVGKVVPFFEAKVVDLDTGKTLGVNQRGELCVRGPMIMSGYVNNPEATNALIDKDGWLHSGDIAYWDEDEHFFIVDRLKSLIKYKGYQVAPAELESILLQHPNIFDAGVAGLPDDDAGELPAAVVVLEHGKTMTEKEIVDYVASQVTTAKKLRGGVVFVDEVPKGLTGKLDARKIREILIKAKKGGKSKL

Take `CCCCCN1CC=CC23O[C@@H]4C=CCOC(=O)[C@@H]4[C@H]2C(=O)N(CCCCCO)[C@@H]3C1=O` (stereo not given in full): the composite z-score in test [1] was 0.584; in [2], -0.465; in [3], 0.0875; in test [4] it was -1.87; in [5] it was -0.232; in [6] it was -0.486. Further, the composite z-score in the test on Lefty1 was 0.604; in [8], 0.0764; in test [10], -0.659; in test [15], -0.735; in test [16], -0.213; in the test with Torsin-1A (Homo sapiens) [17] it was 0.459. Moreover, the results for the composite z-score (with Torsin-1A (Homo sapiens) [18]; in [19]) were 2.16 and 0.32, respectively. The z-score in [7] was -0.465; in [9], 0.517 (inactive); in [11], -0.211 (inactive); in test [12] it was -1.51 (inactive); in [13], -1.45 (inactive); in test [14], -0.151 (inactive).

In the case of `NCCCC[C@@H]1NC(=O)[C@H]2C[C@@H](C(=O)O)[C@@H](c3cccc(OCCO)c3)N2C1=O`, the composite z-score in [1] is 3; in test [2] it was 1.26; in test [3] it was 0.188; in test [4], 0.577; in test [5], 1.41; in test [6] it was 1.69. In addition, the composite z-score amounted to 1.64 in the test with Lefty1; 1.44 in [8]; 0.424 in test [10]; 1.99 in [15]; 0.15 in test [16]; 1.18 with Torsin-1A (Homo sapiens) [17]. Further, the composite z-score worked out at 1.7 with Torsin-1A (Homo sapiens) [18] and 1.85 in [19]. Also, the z-score in test [7] is -1.44; in [9], -1.08 (inactive); in test [11], 0.0458 (inactive); in test [12], -0.0686 (inactive); in [13] it was -0.943 (inactive); in test [14], 0.963 (inactive).

With `CCCC[C@@H]1C[C@H]1[C@@H](NC(=O)Cc1ccccc1)c1ccc(Cl)cc1`, the composite z-score in test [1] is 1.84; in test [2] it was 1.18; in [3], 1.53; in test [4], 1.02; in test [5], 0.841; in test [6], -0.272. Besides, the composite z-score was -0.297 with Lefty1; 1.25 in [8]; 0.545 in [10]; 2.32 in [15]; -0.0002 in test [16]; 0.578 with Torsin-1A (Homo sapiens) [17]. Also, the composite z-score with Torsin-1A (Homo sapiens) [18] was 0.311; in test [19] it was -0.22. Moreover, the z-score is -2.79 in test [7]; 0.957 (inactive) in [9]; -3.44 (inactive) in test [11]; 1.19 (inactive) in test [12]; 0.962 (inactive) in [13]; 0.56 (inactive) in test [14].

Turning to `COc1ccc(CCNC(=O)[C@@]2(Sc3ccc(C)cc3)CC(=O)N(C(C)C)[C@@H]2c2ccc(CO)cc2)cc1`, the composite z-score in [1] is 0.8; in test [2], -0.594; in test [3], -0.13; in [4], -1.3; in test [5], -0.616; in test [6], -1.26. Besides, the composite z-score is -0.919 in the test with Lefty1; -0.29 in test [8]; -1.02 in [10]; -0.621 in test [15]; -0.137 in [16]; 0.939 in the test with Torsin-1A (Homo sapiens) [17]. The composite z-score is 0.122 with Torsin-1A (Homo sapiens) [18] and -1.6 in [19]. Also, the z-score in test [7] is 0.339; in test [9], -0.424 (inactive); in test [11] it was -0.583 (inactive); in test [12], 0.305 (inactive); in test [13], 1.56 (inactive); in test [14] it was -0.519 (inactive).

Regarding `C=CCOC(=O)[C@@H]1[C@H]2C(=O)O[C@H](c3ccccc3)[C@H](c3ccccc3)N2[C@H](c2ccc(OCCOC(=O)[C@H]3C[C@H]4C(=O)NCC(=O)N4[C@H]3c3ccc(O)cc3)cc2)[C@@]12C(=O)Nc1ccc(I)cc12`, the composite z-score in [1] amounted to 1.24; in test [2], 1.19; in [3], 0.701; in [4], 0.732; in test [5], 1.27; in [6], 1.39. In addition, the composite z-score with Lefty1 is 1.06; in [8], 0.665; in [10] it was 0.266; in test [15], 0.868; in [16], -0.0163; in the test with Torsin-1A (Homo sapiens) [17] it was 1.11. Further, the values for the composite z-score (with Torsin-1A (Homo sapiens) [18]; in test [19]) were 0.854 and 1.81, respectively. Besides, the z-score in test [7] was -1.1; in test [9], -0.483 (inactive); in test [11], -0.199 (inactive); in test [12] it was 0.22 (inactive); in [13], -0.394 (inactive); in [14], -0.732 (inactive).

Values taken from PubChem BioAssay.
